One assay deals with T1, Her1-GFP homodimer (zebrafish (Danio rerio), UniProt Q90463 1-328).
T1 sequence: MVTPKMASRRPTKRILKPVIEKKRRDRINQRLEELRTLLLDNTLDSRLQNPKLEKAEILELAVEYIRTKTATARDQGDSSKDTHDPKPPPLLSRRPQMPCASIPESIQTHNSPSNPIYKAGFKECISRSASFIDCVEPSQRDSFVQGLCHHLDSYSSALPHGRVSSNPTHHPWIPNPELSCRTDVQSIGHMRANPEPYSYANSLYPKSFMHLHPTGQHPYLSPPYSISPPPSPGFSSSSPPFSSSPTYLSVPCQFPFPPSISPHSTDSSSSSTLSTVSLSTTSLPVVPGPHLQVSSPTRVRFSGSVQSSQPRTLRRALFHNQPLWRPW
The assay can be described thus: MITOMI; PPARgamma-mCherry co-present (non-interacting control); TnT SP6 wheat germ expression extract on MITOMI chip, 3 h at room temperature; salt and pH not stated; PBS used for washing; high values mean tight binding. The note with it: protein: ivt; tags: C-terminal GFP; chain copies: 2; label: Cy5; dsDNA, one strand shown.

The target in assay [1] is T2, Her7 (coupled to chip, Fig 2D);Hes6-mCherry (zebrafish (Danio rerio);zebrafish …, UniProt Q9I9K1;Q6P0J1 1-206;1-226, |).
T2 sequence 1: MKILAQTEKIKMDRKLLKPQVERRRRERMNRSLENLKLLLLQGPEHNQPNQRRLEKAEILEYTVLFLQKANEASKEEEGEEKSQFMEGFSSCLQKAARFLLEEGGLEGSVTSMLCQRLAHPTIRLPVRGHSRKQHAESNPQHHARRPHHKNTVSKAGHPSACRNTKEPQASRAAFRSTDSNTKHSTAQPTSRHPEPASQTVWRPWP
T2 sequence 2: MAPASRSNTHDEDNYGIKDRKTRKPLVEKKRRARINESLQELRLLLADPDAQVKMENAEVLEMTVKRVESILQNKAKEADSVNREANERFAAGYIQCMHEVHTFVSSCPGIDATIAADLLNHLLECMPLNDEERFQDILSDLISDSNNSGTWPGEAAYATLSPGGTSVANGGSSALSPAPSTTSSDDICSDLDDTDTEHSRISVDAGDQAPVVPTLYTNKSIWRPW
The assay can be described thus: MITOMI; Her7:Hes6 heterodimer, Her7 coupled to chip and Hes6-mCherry in solution; TnT SP6 wheat germ expression extract on MITOMI chip, 3 h at room temperature; salt and pH not stated; PBS used for washing; high values mean tight binding. The following applies: protein: ivt;ivt; copies: 1;1; label: Cy5; dsDNA, one strand shown.

On to CGACACGTGCTC, for which the binding signal was 0.416 ± 0.00933 relative affinity (strongest site = 1) with Her1-GFP homodimer and 0.638 ± 0.0296 relative affinity (strongest site = 1) in assay [1]. With CGACACGCGGTG, the binding signal is 0.0408 ± 0.00225 relative affinity (strongest site = 1) with Her1-GFP homodimer and 0.0849 ± 0.00174 relative affinity (strongest site = 1) in assay [1]. In the same order, the values of GTTCGCGTGTGC are 0.0452 ± 0.00123 relative affinity (strongest site = 1) and 0.1 ± 0.00206 relative affinity (strongest site = 1). In the same order, the values of CAGCGCGTGCCT are 0.227 ± 0.0107 relative affinity (strongest site = 1) and 0.4636 ± 0.00426 relative affinity (strongest site = 1). Consider CTCCTCGTGTTG, for which the binding signal was 0.0177 ± 0.000557 relative affinity (strongest site = 1) with Her1-GFP homodimer and 0.0605 ± 0.00276 relative affinity (strongest site = 1) in assay [1].

With TTGCTCGTGCTT, the binding signal in the assay with Her1-GFP homodimer was 0.0235 ± 0.00192 relative affinity (strongest site = 1); in assay [1] it was 0.109 ± 0.00195 relative affinity (strongest site = 1).

On to TTCCACGGGTCT, for which the results for the binding signal (in the assay with Her1-GFP homodimer; in assay [1]) were 0.0411 ± 0.00212 relative affinity (strongest site = 1) and 0.0587 ± 0.00207 relative affinity (strongest site = 1), respectively.

Turning to GGTCGCGTGTGC, the figures for the binding signal (with Her1-GFP homodimer; in assay [1]) were 0.181 ± 0.0115 relative affinity (strongest site = 1) and 0.182 ± 0.00317 relative affinity (strongest site = 1), respectively. As for TGACGCGTGTGA, the binding signal with Her1-GFP homodimer was 0.118 ± 0.00595 relative affinity (strongest site = 1); in assay [1], 0.387 ± 0.0053 relative affinity (strongest site = 1).

In the case of TGGCACGTGTCC, the binding signal in the assay with Her1-GFP homodimer was 1 ± 0.0321 relative affinity (strongest site = 1); in assay [1], 1 ± 0.0512 relative affinity (strongest site = 1). In the same order, the values of TCCCACGGGATT are 0.0209 ± 0.00257 relative affinity (strongest site = 1) and 0.0207 ± 0.00168 relative affinity (strongest site = 1).

For the sequence GCCCACGCGCCG, the binding signal is 0.119 ± 0.00729 relative affinity (strongest site = 1) with Her1-GFP homodimer and 0.168 ± 0.00251 relative affinity (strongest site = 1) in assay [1]. Take AAGCACGTGATC: the results for the binding signal (in the assay with Her1-GFP homodimer; in assay [1]) were 0.0423 ± 0.00127 relative affinity (strongest site = 1) and 0.0912 ± 0.0018 relative affinity (strongest site = 1), respectively. In the same order, the values of TATCTCGTGCTG are 0.029 ± 0.0011 relative affinity (strongest site = 1) and 0.0758 ± 0.00824 relative affinity (strongest site = 1). As to TGCCGCGTGCCG, the binding signal is 0.216 ± 0.0104 relative affinity (strongest site = 1) with Her1-GFP homodimer and 0.369 ± 0.00323 relative affinity (strongest site = 1) in assay [1].

As to AGCCACGTGGCT, the values for the binding signal (in the assay with Her1-GFP homodimer; in assay [1]) were 0.57 ± 0.0193 relative affinity (strongest site = 1) and 0.347 ± 0.00813 relative affinity (strongest site = 1), respectively. With TTGCACGTGTAC, the binding signal in the assay with Her1-GFP homodimer is 0.0556 ± 0.0021 relative affinity (strongest site = 1); in assay [1], 0.178 ± 0.00237 relative affinity (strongest site = 1). Taken in the same sequence, the figures for CAGCGCGTGTGC were 0.057 ± 0.0015 relative affinity (strongest site = 1) and 0.179 ± 0.00225 relative affinity (strongest site = 1). In the same order, the values of CAACACGGGGTG are 0.026 ± 0.00978 relative affinity (strongest site = 1) and 0.0311 ± 0.0032 relative affinity (strongest site = 1).

Take GTTCACGTGTGC: the binding signal in the assay with Her1-GFP homodimer was 0.0341 ± 0.00138 relative affinity (strongest site = 1); in assay [1], 0.102 ± 0.00486 relative affinity (strongest site = 1). Consider ATACACAGTGCGC, for which the figures for the binding signal (with Her1-GFP homodimer; in assay [1]) were 0.0128 ± 0.000425 relative affinity (strongest site = 1) and 0.0208 ± 0.0021 relative affinity (strongest site = 1), respectively. In the case of CAGCACGTGTCT, the binding signal with Her1-GFP homodimer is 0.456 ± 0.0098 relative affinity (strongest site = 1); in assay [1], 0.679 ± 0.014 relative affinity (strongest site = 1).

Take AAACACGAGCCA: the binding signal with Her1-GFP homodimer is 0.0562 ± 0.00247 relative affinity (strongest site = 1); in assay [1], 0.208 ± 0.00306 relative affinity (strongest site = 1). With CTCCACGTGCCC, the binding signal was 0.269 ± 0.00665 relative affinity (strongest site = 1) with Her1-GFP homodimer and 0.297 ± 0.00926 relative affinity (strongest site = 1) in assay [1]. Take AGACACGCGCTA: the binding signal is 0.118 ± 0.00385 relative affinity (strongest site = 1) with Her1-GFP homodimer and 0.2749 ± 0.00267 relative affinity (strongest site = 1) in assay [1]. In the case of TGTCGCGTGCCA, the binding signal was 0.597 ± 0.0246 relative affinity (strongest site = 1) in the assay with Her1-GFP homodimer and 0.531 ± 0.00964 relative affinity (strongest site = 1) in assay [1]. On to CTGCTCGTGCTT, for which the figures for the binding signal (with Her1-GFP homodimer; in assay [1]) were 0.0197 ± 0.00116 relative affinity (strongest site = 1) and 0.103 ± 0.00315 relative affinity (strongest site = 1), respectively. In the same order, the values of CTGCACGTGCAT are 0.0391 ± 0.00232 relative affinity (strongest site = 1) and 0.158 ± 0.00223 relative affinity (strongest site = 1).

Turning to GGGCACGTGCGC, the results for the binding signal (in the assay with Her1-GFP homodimer; in assay [1]) were 0.406 ± 0.00899 relative affinity (strongest site = 1) and 0.542 ± 0.0166 relative affinity (strongest site = 1), respectively.

As to AGCCTCGTGTAA, the binding signal is 0.0363 ± 0.00627 relative affinity (strongest site = 1) with Her1-GFP homodimer and 0.0516 ± 0.00244 relative affinity (strongest site = 1) in assay [1]. In the case of GCCCACGGGCCC, the results for the binding signal (in the assay with Her1-GFP homodimer; in assay [1]) were 0.144 ± 0.0313 relative affinity (strongest site = 1) and 0.0279 ± 0.00171 relative affinity (strongest site = 1), respectively.

For CCGCGCGTGCCA, the binding signal was 0.279 ± 0.0129 relative affinity (strongest site = 1) with Her1-GFP homodimer and 0.516 ± 0.0179 relative affinity (strongest site = 1) in assay [1].

For the sequence GTACACGTGGCG, the binding signal with Her1-GFP homodimer was 0.237 ± 0.00793 relative affinity (strongest site = 1); in assay [1], 0.275 ± 0.00281 relative affinity (strongest site = 1). TCACACCTGTGCAG: the binding signal in assay [1] is 0.02 ± 0.00133 relative affinity (strongest site = 1). For TGCCGCGTGCAC, the binding signal with Her1-GFP homodimer was 0.033 ± 0.00214 relative affinity (strongest site = 1); in assay [1], 0.163 ± 0.00188 relative affinity (strongest site = 1). Take ATCCACGTGTCC: the binding signal is 0.303 ± 0.0145 relative affinity (strongest site = 1) with Her1-GFP homodimer and 0.256 ± 0.00386 relative affinity (strongest site = 1) in assay [1]. Taken in the same sequence, the figures for AGGCGCGTGGTG were 0.077 ± 0.00506 relative affinity (strongest site = 1) and 0.157 ± 0.00403 relative affinity (strongest site = 1).

For GTTCTCGTGTTT, the values for the binding signal (in the assay with Her1-GFP homodimer; in assay [1]) were 0.0171 ± 0.0014 relative affinity (strongest site = 1) and 0.0265 ± 0.0016 relative affinity (strongest site = 1), respectively. Turning to CATCACGTGAAA, the figures for the binding signal (with Her1-GFP homodimer; in assay [1]) were 0.018 ± 0.00636 relative affinity (strongest site = 1) and 0.0344 ± 0.00348 relative affinity (strongest site = 1), respectively. Regarding TTCCACGAGAAA, the binding signal in the assay with Her1-GFP homodimer was 0.0129 ± 0.000672 relative affinity (strongest site = 1); in assay [1], 0.0286 ± 0.00127 relative affinity (strongest site = 1). In the same order, the values of GGGCGCGTGCCG are 0.576 ± 0.0101 relative affinity (strongest site = 1) and 0.748 ± 0.021 relative affinity (strongest site = 1). Turning to GCGCTCGTGCGC, the values for the binding signal (in the assay with Her1-GFP homodimer; in assay [1]) were 0.0291 ± 0.00508 relative affinity (strongest site = 1) and 0.0861 ± 0.00202 relative affinity (strongest site = 1), respectively.

For CGGCGCGTGCCA, the binding signal was 0.73 ± 0.0316 relative affinity (strongest site = 1) in the assay with Her1-GFP homodimer and 0.959 ± 0.0356 relative affinity (strongest site = 1) in assay [1].

Values taken from paper PMC3404119, “Topology and Dynamics of the Zebrafish Segmentation Clock Core Circuit”.
